Among the test systems are SR leukemia; RPMI-8226 leukemia; OVCAR-8 ovarian; OVCAR-5 ovarian; OVCAR-4 ovarian; SK-OV-3 ovarian; IGROV1 ovarian; OVCAR-3 ovarian; HS 578T breast; NCI/ADR-RES ovarian; T-47D breast; BT-549 breast; MDA-MB-435 melanoma; SW-620 colon; MCF7 breast; HCT-116 colon; HCC-2998 colon; KM12 colon.
What all share (assay): NCI-60 one-dose screen, 48 h (100 = growth as untreated, 0 = no growth, -100 = all killed)
Common to all, as to details: 10 µM unless noted

The panel holds about 83,000 compounds, 20% with a hit somewhere; the sample as a whole holds those more often.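 Step 1: grow cells in 96-well plates. Step 2: add test compound at a single concentration. Step 3: incubate 48 h. Step 4: record percent growth.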 Unmarked numbers belong to inactive results. Activity calls are given as the source filed them. The calls were made as follows: active = growth percent below 10; inactive = the rest.

In the case of `Nc1[nH]nc2nc(-c3ccccc3)n3c4ccccc4nc3c12`, the growth in the test on SR leukemia is 92.2%; in the test on RPMI-8226 leukemia, 101%; with OVCAR-8 ovarian, 98.8%; in the test on OVCAR-5 ovarian, 106%; with OVCAR-4 ovarian, 101%; in the test with SK-OV-3 ovarian, 93%. Further, the growth in the test on IGROV1 ovarian is 77.9%; in the test on OVCAR-3 ovarian, 106%; with HS 578T breast, 106%; with NCI/ADR-RES ovarian, 104%; in the test with T-47D breast, 90.1%; with BT-549 breast it was 105%. Also, the growth in the test on MDA-MB-435 melanoma is 98.7%; with SW-620 colon, 95.8%; with MCF7 breast, 92.7%; in the test on HCT-116 colon, 99.4%; with HCC-2998 colon it was 110%; in the test on KM12 colon it was 104%.

As for `O=[N+]([O-])c1ccccc1Sc1ccccc1[N+](=O)[O-]`, the growth is 104% with SR leukemia; 95.4% in the test on RPMI-8226 leukemia; 102% in the test with OVCAR-8 ovarian; 93.1% with OVCAR-5 ovarian; 95.9% with OVCAR-4 ovarian; 90.9% in the test with SK-OV-3 ovarian. Also, the growth is 105% in the test with IGROV1 ovarian; 92.4% in the test on OVCAR-3 ovarian; 95.8% with HS 578T breast; 96.2% in the test with NCI/ADR-RES ovarian; 81.5% in the test with T-47D breast; 100% in the test with BT-549 breast. The growth with MDA-MB-435 melanoma is 103%; in the test on SW-620 colon, 110%; in the test with MCF7 breast, 108%; in the test on HCT-116 colon, 94.9%; in the test on HCC-2998 colon it was 97.5%; in the test with KM12 colon it was 92.6%.

Regarding `COc1cc(O)c2c(=O)c3c(CC=C(C)C)cc(OC)c(O)c3oc2c1`, the growth is 24.7% in the test with SR leukemia; 29.8% in the test on RPMI-8226 leukemia; 26.4% in the test with OVCAR-8 ovarian; 51.2% in the test on OVCAR-5 ovarian; 52.5% in the test with OVCAR-4 ovarian; 17% with SK-OV-3 ovarian. Further, the growth is 41.7% in the test on IGROV1 ovarian; 1.93% (active) in the test on OVCAR-3 ovarian; 36.1% in the test on HS 578T breast; 16.1% in the test on NCI/ADR-RES ovarian; 45.9% in the test on T-47D breast; 33.2% with BT-549 breast. Besides, the growth in the test with MDA-MB-435 melanoma was -3.84% (active); in the test with SW-620 colon it was 26.3%; with MCF7 breast it was 23%; in the test with HCT-116 colon it was 11.8%; with HCC-2998 colon, 53.4%; in the test on KM12 colon, 23.2%.

For the compound `CNC(=O)NCC1OC(n2cnc3c(NC(=O)Nc4ccccc4)ncnc32)C2OC(=O)CC12` (centres undefined), the growth is 90.3% in the test with SR leukemia; 105% in the test on RPMI-8226 leukemia; 96.4% in the test on OVCAR-8 ovarian; 96.8% with OVCAR-5 ovarian; 106% in the test with OVCAR-4 ovarian; 102% in the test with SK-OV-3 ovarian. Further, the growth with IGROV1 ovarian is 92.3%; in the test with OVCAR-3 ovarian, 91.7%; in the test on HS 578T breast it was 105%; with NCI/ADR-RES ovarian, 96.8%; in the test on T-47D breast it was 91.6%; in the test on BT-549 breast it was 100%. The growth in the test with MDA-MB-435 melanoma is 101%; in the test on SW-620 colon, 106%; in the test with MCF7 breast, 97.9%; in the test with HCT-116 colon it was 98.7%; in the test with HCC-2998 colon, 93.1%; with KM12 colon, 106%.

For `Oc1c(I)cc(I)cc1CN(Cc1ccccn1)Cc1ccccn1`, the growth in the test on SR leukemia is 9.92% (active); in the test on RPMI-8226 leukemia it was 16.1%; in the test on OVCAR-8 ovarian, 10.1%; in the test with OVCAR-5 ovarian it was 55.1%; with OVCAR-4 ovarian, 26.4%; with SK-OV-3 ovarian, 25.8%. Further, the growth with IGROV1 ovarian is 15.3%; in the test on OVCAR-3 ovarian it was 30.8%; with HS 578T breast, 38.9%; in the test on NCI/ADR-RES ovarian, 0.252% (active); with T-47D breast, 22.4%; in the test with BT-549 breast, 30.7%. Further, the growth in the test on MDA-MB-435 melanoma is 35.6%; in the test with SW-620 colon it was 22.2%; with MCF7 breast, 13.4%; in the test on HCT-116 colon, 18.1%; in the test on HCC-2998 colon it was 35.1%; with KM12 colon it was 26.8%.

Regarding `N#Cc1ccc(O)c(C2=NCC(c3ccc(-c4ccccc4)cc3)O2)c1` (centres undefined), the growth in the test on SR leukemia was 23.7%; in the test with RPMI-8226 leukemia, 23.8%; in the test on OVCAR-8 ovarian, 16.6%; in the test with OVCAR-5 ovarian, 38.7%; in the test with OVCAR-4 ovarian, -1.03% (active); in the test with SK-OV-3 ovarian, 3.28% (active). Besides, the growth was 13.7% in the test on IGROV1 ovarian; 22.7% with OVCAR-3 ovarian; 48.9% with HS 578T breast; 5.24% (active) in the test with NCI/ADR-RES ovarian; -1.94% (active) in the test with T-47D breast; 16.3% in the test with BT-549 breast. Moreover, the growth was 26.8% in the test on MDA-MB-435 melanoma; 23.9% in the test with SW-620 colon; 10.3% in the test on MCF7 breast; 9.12% (active) in the test on HCT-116 colon; 34.8% in the test on HCC-2998 colon; 16.6% in the test on KM12 colon.

For `O=S(=O)(NCCNc1nccc(-c2c(-c3ccc(F)c(O)c3)nc3sccn23)n1)c1ccc(Cl)cc1`, the growth in the test with SR leukemia was 9.79% (active); with RPMI-8226 leukemia, -11.1% (active); with OVCAR-8 ovarian, 22.3%; in the test with OVCAR-5 ovarian, 93.1%; in the test on OVCAR-4 ovarian, 32.5%; with SK-OV-3 ovarian, 39.3%. Further, the growth in the test on IGROV1 ovarian was 30.3%; in the test on OVCAR-3 ovarian, 45.4%; with HS 578T breast it was 31.4%; with NCI/ADR-RES ovarian it was 28.5%; in the test with T-47D breast, 2.76% (active); with BT-549 breast it was 29.9%. Moreover, the growth in the test on MDA-MB-435 melanoma was 3.65% (active); in the test on SW-620 colon it was 52.3%; with MCF7 breast it was 13.5%; in the test on HCT-116 colon, 16.7%; with HCC-2998 colon, 59.6%; with KM12 colon, 12.6%.

For `COc1nc(/C=C\Nc2ccc3c(c2)OCCOCCOCCOCCO3)nc(OC)n1`, the growth in the test on SR leukemia was 119%; in the test with RPMI-8226 leukemia, 94.3%; in the test with OVCAR-8 ovarian, 108%; with OVCAR-5 ovarian it was 98.3%; in the test on OVCAR-4 ovarian, 95.5%; in the test with SK-OV-3 ovarian it was 106%. Also, the growth is 97.2% with IGROV1 ovarian; 99.2% in the test on OVCAR-3 ovarian; 89.9% in the test with HS 578T breast; 93.7% with NCI/ADR-RES ovarian; 87.5% in the test on T-47D breast; 92.9% with BT-549 breast. Further, the growth was 94.8% in the test with MDA-MB-435 melanoma; 94% in the test with SW-620 colon; 93% with MCF7 breast; 95.2% in the test on HCT-116 colon; 98.2% in the test on HCC-2998 colon; 101% in the test with KM12 colon.

Values taken from PubChem BioAssay (NCI).
